# ± gives the standard deviation of the averaged measurements. Whole data set: some 33,000 sequences, median “E-score (rank enrichment, -0.5 to 0.5)” near -0.0068, cut for the highest 2% near 0.24. The entries come from a sample that favours the highest values as a whole.
# System: muMax20 (Max(13-93) K31hArg/K57hArg, M65Nle)
# Experiment: PBM 8-mer E-score (E-score (rank enrichment, -0.5 to 0.5)); higher = stronger preferential binding
# Method: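 Protein binding microarray (universal PBM chip covering all 10-mers in fixed probe flanks) with chemically synthesized human Max(13-93) bHLH-LZ analogs (not full-length Max) bearing noncanonical residues (hArg, Tha, Aib, Nle at 65) and aromatic Cys staples. Read-out per 8-mer (and its reverse complement): E-score (rank-based enrichment, -0.5 to 0.5) and Z-score of median probe intensity.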
row,Sequence,PBM 8-mer E-score
1,CAATGTAC,0.115 ± 0.019
2,CACTAGGG,-0.0807 ± 0.033
3,CATGCACA,0.317 ± 0.082
4,GGAATGGA,-0.00962 ± 0.022
5,ATACTAGG,0.138 ± 0.032
6,ACATAGGC,0.126 ± 0.0047
7,AACAATAA,0.247 ± 0.0054
8,GAGATACA,-0.0288 ± 0.04
9,ACGTGATG,0.294 ± 0.05
10,GCCTCGGA,-0.187 ± 0.058
11,TATATAAA,0.304 ± 0.05
12,ACGTGTTA,0.321 ± 0.015
13,ATTAGATA,0.262 ± 0.057
14,CACTATAA,0.0282 ± 0.15
15,ACAATAAG,0.21 ± 0.021
16,GCACAACA,0.238 ± 0.016
17,CTGTGTGA,0.134 ± 0.012
18,AAAGCTAA,-0.00207 ± 0.033
19,TGTAAACA,0.237 ± 0.0061
20,AAACATGG,0.178 ± 0.064
21,AACAAACA,0.234 ± 0.022
22,CACACGTG,0.426 ± 0.074
23,GTACAAAA,0.2859 ± 0.0025
24,ACACGCGA,0.15 ± 0.0033
25,GTTAAGTA,0.063 ± 0.021

row,Sequence,PBM 8-mer E-score
1,TACTGTGA,0.0496 ± 0.099
2,ACACTCGG,-0.0657 ± 0.025
3,CTACATAA,0.0871 ± 0.052
4,ATAGCGTG,0.161 ± 0.019
5,GGTGAAAA,-0.0373 ± 0.0061
6,CACTCGAG,-0.165 ± 0.12
7,AGCAACAA,-0.0639 ± 0.14
8,TCGCTACA,0.115 ± 0.042
9,CGGCGGAA,-0.0106 ± 0.03
10,ATGCATCA,0.276 ± 0.059
11,TAAGCTGA,0.0855 ± 0.056
12,TATGTGCA,0.175 ± 0.068
13,ATCTGACC,0.00987 ± 0.008
14,ACTGTATA,0.255 ± 0.011
15,GTTTCCTA,0.307 ± 0.033
16,ACATTAAC,0.175 ± 0.0064
17,TAACTATA,0.303 ± 0.0032
18,CAAAGACA,0.129 ± 0.0062
19,AATGGTAC,0.0908 ± 0.11
20,ACAGCGGA,-0.0346 ± 0.033
21,ACATGGTG,0.241 ± 0.053
22,GAATATAC,0.157 ± 0.014
23,ATCAATGA,0.164 ± 0.044
24,CCATGCTC,0.0121 ± 0.13
25,CGAGGGAG,0.0101 ± 0.048

row,Sequence,PBM 8-mer E-score
1,CATTAGTA,0.0251 ± 0.027
2,AATTGCCA,0.0456 ± 0.0012
3,AATGTGGG,0.142 ± 0.14
4,ATCTTGGC,-0.108 ± 0.011
5,AAACGGAA,-0.0336 ± 0.073
6,ACAATGCG,0.0438 ± 0.031
7,CGGTAACA,-0.0167 ± 0.022
8,AACATACG,0.278 ± 0.03
9,ACATGAGA,0.253 ± 0.039
10,ATGGATAA,0.163 ± 0.05
11,ATTATTTC,0.186 ± 0.039
12,GCACATGC,0.166 ± 0.06
13,AAACATGT,0.331 ± 0.04
14,GATAGTCA,0.117 ± 0.051
15,CGTCCTGC,-0.0779 ± 0.08
16,CACACGCA,0.0877 ± 0.054
17,ATGTATTC,0.107 ± 0.074
18,CGTGGTAA,0.215 ± 0.06
19,CCATAACA,0.141 ± 0.035
20,GGGCCACA,-0.0874 ± 0.078
21,AACACATT,0.0928 ± 0.081
22,ACCCCCTG,-0.181 ± 0.16
23,TAATCTGA,-0.0143 ± 0.051
24,AAGTAGAT,0.0944 ± 0.081
25,CAAGTATA,0.187 ± 0.011

row,Sequence,PBM 8-mer E-score
1,ACATGAAT,0.24 ± 0.04
2,AATATTAA,0.304 ± 0.025
3,AACAAGTA,0.101 ± 0.0032
4,GACACGAC,0.0582 ± 0.097
5,CAGATATA,0.0469 ± 0.045
6,ATACAGTA,0.233 ± 0.095
7,AGTCGTGC,-0.11 ± 0.024
8,GACGTAAC,0.0633 ± 0.061
9,GCTGATTA,0.292 ± 0.073
10,GATAGAGC,-0.15 ± 0.001
11,AACGTGGG,0.184 ± 0.14
12,ACAGGTGA,0.264 ± 0.062
13,CTTATTAC,0.101 ± 0.014
14,CTAATTAA,0.0707 ± 0.041
15,ATGACTGG,-0.0322 ± 0.039
16,TCACGTGA,0.442 ± 0.044
17,TTGTACAA,0.284 ± 0.073
18,GAATCCAC,0.0142 ± 0.053
19,CAGCGGCG,-0.0966 ± 0.073
20,AGCATTAC,-0.0675 ± 0.077
21,ATGTTATA,0.193 ± 0.12
22,CTCGGTCC,-0.2695 ± 0.0006
23,ATTTCATC,0.17 ± 0.077
24,CTCTACCC,0.0459 ± 0.077
25,ATGTTTGC,0.119 ± 0.034

row,Sequence,PBM 8-mer E-score
1,CCAGAACA,0.162 ± 0.0036
2,CCACATGG,0.255 ± 0.11
3,CATGTATA,0.228 ± 0.034
4,AACTATAA,0.229 ± 0.044
5,CCTGTACA,0.0242 ± 0.16
6,CCGTGTAA,-0.147 ± 0.048
7,AATGGTAG,0.0638 ± 0.072
8,ACCACGTG,0.477 ± 0.026
9,GATGTGCA,0.03 ± 0.16
10,CATGATTC,0.0292 ± 0.013
11,CTATTAAA,0.159 ± 0.025
12,ATAGCAAT,0.1707 ± 0.0013
13,GCCCTCGA,-0.118 ± 0.0058
14,ACAATATA,0.211 ± 0.037
15,TACGGCAA,0.0936 ± 0.016
16,CTCCATTC,0.102 ± 0.029
17,GTGGCACA,0.137 ± 0.017
18,AAGCGGCG,-0.253 ± 0.0057
19,ACAATACC,0.237 ± 0.02
20,CACATATC,0.149 ± 0.067
21,ATAAGGAA,0.0142 ± 0.076
22,ATACTTTC,0.127 ± 0.013
23,AAGACCCT,0.0269 ± 0.086
24,CTAATACA,0.248 ± 0.047
25,CATGGTCA,0.304 ± 0.047

row,Sequence,PBM 8-mer E-score
1,ACTGGATC,-0.0849 ± 0.029
2,ACCCACCC,0.299 ± 0.091
3,TGCTTAAA,0.024 ± 0.12
4,CGTTCGAA,-0.071 ± 0.086
5,AGGCCGGC,-0.211 ± 0.028
6,CGCGTGAG,0.122 ± 0.034
7,ACCGCTTA,-0.0621 ± 0.13
8,ACCCAGAC,-0.109 ± 0.007
9,CTTGTATA,0.136 ± 0.16
10,GCGACACA,-0.067 ± 0.12
11,ACAATAAA,0.275 ± 0.025
12,AGCGTTGC,-0.0889 ± 0.092
13,ACGACGCA,0.00737 ± 0.11
14,CCATGTCG,-0.0015 ± 0.13
15,CAAGGTGG,-0.0168 ± 0.088
16,CGTATTTA,0.248 ± 0.068
17,ACTCCAGA,-0.0288 ± 0.033
18,AAAAAGCT,0.272 ± 0.099
19,TACGATAA,0.247 ± 0.0037
20,ACGTGGCT,0.249 ± 0.1
21,AAAACTTT,0.133 ± 0.058
22,AACAGTAA,-0.00834 ± 0.034
23,ATATTTAC,0.196 ± 0.025
24,CCCTTGTA,0.0442 ± 0.13
25,AAAAAGCC,0.166 ± 0.028

row,Sequence,PBM 8-mer E-score
1,CATTGACC,0.105 ± 0.047
2,AATTGATG,0.264 ± 0.051
3,CGAAAATA,0.00928 ± 0.085
4,CCGGCCCG,-0.259 ± 0.054
5,CTGGAGCC,-0.177 ± 0.015
6,GAAGAGTC,0.089 ± 0.11
7,CATAATGA,0.0649 ± 0.033
8,AGTCGACT,0.176 ± 0.13
9,GTCTGCCA,-0.165 ± 0.0054
10,CTGTGATA,-0.0301 ± 0.17
11,ATGGGATC,0.0291 ± 0.075
12,ATCCTACA,-0.0539 ± 0.011
13,CGATGGAG,-0.153 ± 0.037
14,CATATTTC,0.133 ± 0.0054
15,ATTGTAAG,0.16 ± 0.042
16,ATATGGTA,0.217 ± 0.0028
17,ACTTTTGC,0.0617 ± 0.018
18,ACTAGATC,-0.0146 ± 0.044
19,CAGTGCTA,-0.08 ± 0.053
20,GTACCACA,0.115 ± 0.043
21,GTGATGTA,0.2775 ± 0.00062
22,CAAAGGCC,0.0435 ± 0.035

# — the supplement of paper PMC12636033
